High-throughput results as filed in PubChem.
CCT chaperon mod: modulators of cytosolic chaperonin (CCT/TRiC) activity. activity change, % (test concentration not listed), hits read low. purified chaperonin ATPase assay, HTRF ADP detection, 30 min. 360,000 tested, 0.3% active; in the data active means activity change below about -30%
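TRiC at 40 or 20 nM final (batch-dependent) in 30 mM Tris pH 7.4, 100 mM KCl, 5 mM MgCl2, 1 mM DTT, with compound at single 76 uM and 10 uM ATP, 30 min at 37 deg C. ADP detected by HTRF Transcreener, 665/615 ratio.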
PI4K2A block: inhibitors of human PI4K2A; activity change, negative = inhibition, % at 76.9 µM; Q9BTU6; purified PI4K2A, ADP-Glo luminescence, 1 h; active compounds read low; 420,000 tested, 0.13% active; in the data active means activity change below about -50%; inconclusive means mostly about -30% to -49%;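 further: -100% = wells without enzyme as full effect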
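ADP-Glo luminescence measured ADP generated by PI4K2A enzyme (4 ug/mL before mixing) with 1.2 mM PI substrate (pre-mix) and 300 microM ATP (pre-mix). Tris pH7.5 buffer with MgCl2, Triton X-100; 1 h reaction at ambient temperature.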
CtBP-E1A inh: CtBP/E1A binding inhibition; AlphaScreen GST-E1A/His-CtBP binding, 1536-well; active compounds read low; AID 651724; activity change, % (test concentration not listed); 340,000 tested, 0.49% active
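AlphaScreen with 125 nM GST-E1A and 125 nM His-CtBP (5X stocks) in Tris pH 8.0, 300 mM NaCl, BSA, Tween 20, TCEP. Compounds preincubated 2 h at 37 deg C, then glutathione donor/nickel acceptor beads added for 1 h at 37 deg C in dark.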
Eya2 inh: Eya2 (human) phosphatase inhibition; 330,000 tested, 0.006% active; recombinant Eya2, OMFP fluorescence dephosphorylation (OMFP is methylfluorescein phosphate); Potency, µM (doses to about 76.9 µM), for inactives: top-dose activity, negative = inhibition, hits mostly inhibitors; O00167; active means well fitted inhibition curve with a large enough effect; inconclusive means small, poorly fitted or top-dose-only effect, or effect the other way; further: potency means the concentration at half of the fitted maximal effect
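Eya2 (0.2 uM) preincubated 10 min at ambient with compound, then OMFP substrate added at 50 uM; 10 min reaction in 50 mM HEPES pH 7.5, 50 mM NaCl, 5 uM MgCl2, 0.05% BSA, 1 mM DTT. Fluorescence read at Ex 485/Em 525 nm.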
Six1-Eya2 inh: inhibitors of human Six1/Eya2 interaction | 360,000 tested, 0.56% active | AlphaScreen GST-Six1/His-Eya2 binding, biochemical; active compounds read low | Q15475+O00167 | activity change, % (test concentration not listed)
Target sequence (O00167 whole entry, looked up): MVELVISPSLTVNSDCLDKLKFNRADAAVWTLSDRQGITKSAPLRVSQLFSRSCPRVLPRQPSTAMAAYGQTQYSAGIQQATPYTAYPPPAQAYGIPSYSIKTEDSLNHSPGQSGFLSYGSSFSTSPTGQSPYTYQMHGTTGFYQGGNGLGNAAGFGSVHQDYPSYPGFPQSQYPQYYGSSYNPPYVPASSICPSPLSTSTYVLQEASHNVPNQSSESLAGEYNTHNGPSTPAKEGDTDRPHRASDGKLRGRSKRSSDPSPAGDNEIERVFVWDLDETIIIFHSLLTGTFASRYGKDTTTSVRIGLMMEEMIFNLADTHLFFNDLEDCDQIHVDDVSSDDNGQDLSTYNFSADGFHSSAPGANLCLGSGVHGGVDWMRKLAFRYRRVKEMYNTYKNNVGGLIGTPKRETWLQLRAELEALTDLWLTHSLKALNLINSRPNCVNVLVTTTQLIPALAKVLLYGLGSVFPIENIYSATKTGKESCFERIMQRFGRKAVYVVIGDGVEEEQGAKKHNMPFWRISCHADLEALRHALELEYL
Target sequence (Q15475 whole entry, looked up): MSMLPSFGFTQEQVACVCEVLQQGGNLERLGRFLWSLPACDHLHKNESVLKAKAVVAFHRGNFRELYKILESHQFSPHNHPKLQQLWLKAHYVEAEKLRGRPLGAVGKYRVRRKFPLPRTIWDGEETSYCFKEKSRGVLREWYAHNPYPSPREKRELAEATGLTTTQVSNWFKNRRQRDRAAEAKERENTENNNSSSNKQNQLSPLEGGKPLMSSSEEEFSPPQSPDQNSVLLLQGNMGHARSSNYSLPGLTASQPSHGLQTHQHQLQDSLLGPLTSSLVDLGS
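GST-Six1 + His-Eya2 (5X stock: 250/500 nM); Tris pH 8.0, 300 mM NaCl, 0.05% BSA, 0.02% Tween 20; GSH donor/Ni acceptor beads; 1 h 37 °C dark; AlphaScreen readout.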
Starred values were filed as active, the others as inactive; i = inactive; u = inconclusive; x = no result given; [ ] = another dose, or the depositor's remark. Shown are actives, neighbours in structure and some others; about 0.97% of the full set was active somewhere. Unless noted, no stated cut-off is given here; in the data, active means activity change below about -65%; inconclusive means mostly about -30% to -63%; inactive means weaker than that. Unless noted, on the % scale 0 is the no-effect control and ±100 the full control effect.

SMILES	CCT chaperon mod	PI4K2A block	CtBP-E1A inh	Eya2 inh	Six1-Eya2 inh
Cc1cccc(Cc2c(C)nc3nc(SCc4cccc(F)c4)nn3c2C)c1	x	-1	x	x	x
Nc1nc2nn(-c3ccccc3)nc2c(=O)[nH]1	-1	-9	x	11%	u
COc1ccc([C@H]2/C=C\CN(Cc3ccc(N(C)C)cc3)[C@@H](C)C(=O)N2Cc2ccc(F)cc2)cc1	-2	1	-65*	x	u
O=C(Cn1ncc2c3ccccc3n(Cc3ccccc3)c2c1=O)Nc1ccccc1C(F)(F)F	x	-5	x	x	x
Cc1ccc(/C=C/c2nc3ccccc3c(=O)[nH]2)cc1	-2	-7	-12	-2%	-8
O=C(N/N=C/c1ccc(O)cc1)c1ccncc1	1	-1	-14	-27%	-4
CCN(C(=O)c1cc(S(=O)(=O)N2CCc3ccccc32)cn1C)c1cccc(C)c1	x	10	x	x	x
COc1ccc(C(=O)C=Cc2ccc(OCc3ccccc3)c(OC)c2)cc1OC	-1	2	-1	x	-2
CC(C)N=c1scc(-c2ccco2)n1/N=C/c1ccc(O)c(O)c1	-1	-10	u	u	u
COC(=O)N/N=C\c1ccc(OC(=O)c2ccco2)cc1	0	-2	4	10%	-10
CC(=O)NC(c1ccc(N(C)C)cc1)c1cc(Cl)c2cccnc2c1O (configuration not stated)	2	1	u	x	-81*
Cc1cccc(N(CC(=O)NCc2ccccc2)S(C)(=O)=O)c1C	x	-1	x	x	x
O=C(N/N=C/c1ccc(O)c(O)c1O)/C(=C/c1ccc([N+](=O)[O-])cc1)NC(=O)c1ccccc1	3	-5	-94*	4%	-90*
Cc1ccc(NC(=O)CCC(=O)N/N=C/c2cc([N+](=O)[O-])ccc2O)cc1	1	1	-65*	1%	-87*
CC1(C)Cc2c(c(-c3ccco3)nc3sc4c(NCCCO)ncnc4c23)CO1	-42*	-14	x	-2%	-11
Cc1ccccc1NC(=O)CCC(=O)N/N=C/c1cc([N+](=O)[O-])ccc1O	-3	-4	-88*	-3%	-79*
COc1cc(SC#N)ccc1N=Cc1c(C)[nH]n(-c2cccc3ccccc23)c1=O	-4	-53*	u	0%	u
O=C(O)c1cccc(Cn2c(Cl)c(/C=N/NC(=O)c3ccc(O)cc3)sc2=O)c1	-1	-6	-67*	8%	u
CC1=CC(c2ccccc2)n2ncnc2N1 (configuration not stated)	-2	1	3	x	2
COc1ccc(-c2cc(C(F)(F)F)n3nc(C(=O)O)cc3n2)cc1OC	-1	-4	u	-2%[15.4 µM]	-70*
Cc1ccc2nc(CSc3nnc(Nc4ccccc4F)s3)cc(=O)n2c1	-1	-2	2	-5%	-8
Cn1c(=O)c2c(-c3ccc(Cl)cc3)n(Cc3ccc(Cl)cc3)cc2n(C)c1=O	x	1	x	x	x
CC(C)(C)c1nnc(NS(=O)(=O)c2ccc(N)cc2)s1	x	-6	x	x	x
Oc1c(Cl)cc(CN2CCOCC2)c2cccnc12	1	u	x	-8%	-89*
COc1ccc(N=Nc2ccc(O)c3ncccc23)cc1	1	-2	x	9%	-86*
SMILES	CCT chaperon mod	PI4K2A block	CtBP-E1A inh	Eya2 inh	Six1-Eya2 inh
CC(=NNC(=S)Nc1cccc(Cl)c1)c1ccccn1	-3	5	-96*	x	-91*
Cc1nc2n(c(=O)c1CCN1CCC(c3noc4cc(F)ccc34)CC1)CCC[C@H]2O	x	i	x	x	x
O=[N+]([O-])c1cc(CN2CCN(c3ccccc3)CC2)c(O)c2ncccc12	3	-2	-95*	3%	-91*
Cc1ccc(-c2nn(-c3ccccc3)cc2C=C2SC(=S)N(CCS(=O)(=O)O)C2=O)cc1	-1	-7	u	x	u
Cc1c(NC(=S)N/N=C/c2cc([N+](=O)[O-])ccc2O)c(=O)n(-c2ccccc2)n1C	1	-10	x	-13%	-88*
COc1cc(Nc2c(C#N)cnc3cc(OCCCN4CCN(C)CC4)c(OC)cc23)c(Cl)cc1Cl	x	2	x	x	x
O=S(=O)(NNc1ccc(Cl)nn1)c1ccc(F)cc1	-69*	-1	4	1%	5
O=S(=O)(c1ccc(-c2csc(=Nc3ccc(OC(F)(F)Cl)cc3)n2CCCO)cc1)N1CCCC1	x	-2	x	x	x
Cn1cc(C2(C)CCOc3ccccc32)c2ccccc21 (configuration not stated)	x	-4	x	x	x
CSc1nc(Sc2ccccc2Cl)c2ccccc2n1	-77*	-10	3	6%	8
O=C(CCCC(=O)Nc1cccc(Br)c1)N/N=C/c1cc([N+](=O)[O-])ccc1O	0	-2	-82*	-3%	-67*
O=C(CNC(=O)c1ccc(F)cc1)N/N=C/c1cc(Br)ccc1OCc1ccccc1	-1	2	x	1%	-6
COc1cccc(Cn2c(CNC(=O)c3cc([N+](=O)[O-])ccc3Cl)nc3cccnc32)c1	x	1	x	x	x
CCC(=O)c1ccc(OCC(=O)Nc2cc(S(=O)(=O)N3CCCCC3)ccc2N2CCN(CC)CC2)cc1	-121*	-6	-27	-7%	u
C/C(=N\OCC(=O)N/N=C/c1ccccc1O)c1cccs1	-4	-5	-67*	-14%	u
COC(=O)CN(Cc1ccco1)S(=O)(=O)c1ccccc1	0	0	-3	6%	2
COc1ccc(CC(=O)Nc2ccc(C(=O)Nc3ccccc3C(=O)O)cc2)cc1OC	0	0	-67*	9%	-76*
COc1cccc2c1Oc1ncccc1N(C(=O)Nc1cccc(Cl)c1)C2	x	3	x	x	x
Oc1cccc(/C=N/NC(=S)Nc2cccnc2)c1O	3	3	-95*	2%	-91*
CC(=O)Oc1ccc(C(=O)OCC(=O)c2c(N)n(C)c(=O)n(C)c2=O)cc1OC(C)=O	-1	7	-18	3%	-83*
Cc1ccc(NC(=O)C(NCc2ccccn2)c2ccccc2)cc1 (configuration not stated)	1	-2	-20	-3%	-18
COc1ccc(CCNC(=O)C(=O)NCC(c2cccs2)S(=O)(=O)c2cccs2)cc1 (configuration not stated)	x	2	x	x	x
Cc1ccc(CN2C(=O)C(=O)c3cc(Br)cc(C)c32)cc1	x	11	x	x	x
CCOc1ccc(CCNC(=O)C(O)c2ccccc2)cc1 (configuration not stated)	-2	-9	8	6%	5
COc1cc(/C=N/NC(=O)CN(Cc2ccccc2)S(=O)(=O)c2ccc3c(c2)OCCO3)ccc1O	-2	5	-14	-14%	-82*
CCc1cccc(NC(=O)CCS(=O)(=O)c2cc(Br)cc3c2N(C(C)=O)CC3)c1	x	-3	x	x	x
CCOC(=O)N1CCN(CC(=O)Nc2cccc(Br)c2)CC1	2	-2	-6	-12%	1
